This is a sample that favours compounds with a hit; in the whole collection about 19% have one here.
SARS PLP yeast – blocks SARS-CoV papain-like protease in a yeast assay. S. cerevisiae expressing SARS-CoV PLpro, growth rescue. Potency, µM (titrated, usually from 32.9 µM), hits mostly activators. hit rate 0.19% among 330,000; calls by dose curve; note: nearly all actives have a fitted effect of over 55% in size
CHX counter – counter-screen for Shiga toxin inhibitors: cycloheximide protein synthesis inhibition | cell reporter, cycloheximide protein synthesis inhibition counterscreen | max response, % | hit rate 12% among 300,000; in the data active = max response mostly above about 13%, no sharp cut-off; inactive = mostly below about 14%; note: read at 38.3 µM for the half of the compounds with a filed dose
Pf growth 96h – P. falciparum growth inhibition at 96 hours. P. falciparum luciferase reporter growth, 96 h. Potency, µM (top dose mostly 28.7 µM), most hits filed as inhibitors. hit rate 6.9% among 320,000
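Parasite growth measured via integrated firefly luciferase reporter in P. falciparum. Infected erythrocytes at 2% hematocrit, 0.05% parasitemia final were treated 96 hours at 37 C under 5% CO2, and luminescence was read.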
Pf growth 48h – inhibits P. falciparum growth in the first generation, 48 h | P. falciparum luciferase growth in erythrocytes, 48 h | Potency, µM (series often up to 28.7 µM), hits mostly inhibitors | hit rate 5.9% among 310,000
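In quantitative HTS format, infected erythrocytes bearing luciferase-reporter parasites were treated for a single generation at 37 C. Luminescence after adding detection reagent served as the growth measure.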
AMA1-RON2 inh – disrupts binding of P. falciparum AMA1 to RON2 | AlphaScreen AMA1-biotinylated RON2 peptide binding | Potency, µM (doses to about 58.2 µM), most hits filed as inhibitors | hit rate 0.2% among 360,000 | AID 720542; note: nearly all actives have a fitted effect of over 45% in size
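AMA1 (3D7) with his tag at 25 nM final met compounds first, then biotinylated RON2 peptide at 25 nM; detection used donor plus acceptor beads, 10 µg/mL apiece, read by AlphaScreen after 30 min at room temperature.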
Shiga toxin inh – blocks Shiga toxin action in Vero cells; hit rate 9.2% among 290,000; inhibition, % at 38.7 µM; Vero cells, Shiga toxin protein synthesis inhibition reporter; in the data active = inhibition mostly above about 28%, no sharp cut-off; inactive = mostly below about 43%
A number is an active result; n = inactive; u = inconclusive; x = no result given; + = active, no number; ! = not active in a repeat; [ ] = remark or other dose. Unless noted, calls come from the whole dose curve; as a rule, active = well fitted curve in the direction sought with a large enough effect; inconclusive = small, poorly fitted or top-dose-only effect, or another doubt; inactive = no such curve, though single readings can be large; an effect the other way counts as inactive or inconclusive.

SMILES	SARS PLP yeast	CHX counter	Pf growth 96h	Pf growth 48h	AMA1-RON2 inh	Shiga toxin inh
COCCn1c(SCC(=O)c2cc(C)n(C)c2C)nc2ccccc2c1=O	n	11.2	n	n	n	n
O=C(N/N=C/c1cccc([N+](=O)[O-])c1)c1cc(-c2ccc3c(c2)OCO3)n[nH]1	n	n	n	n	n	n
CCCNC(=S)Nc1ccc2nc(-c3ccccn3)c(-c3ccccn3)nc2c1	n	n	u	u	n	n
COc1cc(CNCc2cccs2)ccc1OCc1cccs1	n	n	u	u	n	n
COc1ccc(Oc2coc3cc(OC(=O)/C=C/c4ccccc4)ccc3c2=O)cc1	n	n	n	n	n	n
COC(=O)Cn1ncc2c3ccccc3n(Cc3ccccc3)c2c1=O	n	n	5.2µM	u	n	n
CCOc1ccc2c(c1)nc(SCC(=O)c1cccs1)n2C	n	50	u	n	n	81
c1ccc2c(CCNc3ncnc4nc[nH]c34)cccc2c1	n	31	n	n	n	+
Cc1ccnc(NC(=O)C(C)n2cc([N+](=O)[O-])cn2)c1 (centres undefined)	n	n	n	n	n	n
O=C(COC(=O)c1ccc(Br)o1)NC1CCCc2ccccc21 (centres undefined)	n	x	n	n	n	x
CCOc1ccc(-c2csc3nc[nH]c(=O)c23)cc1	n	29.6	u	n	n	109.6
Cc1ccc([N+](=O)[O-])cc1NC(=O)c1ccccc1	n	n	2.1µM	n	n	n
CCCC[N+]12CCC(CC1)C(C(O)(c1ccccc1)c1ccccc1)C2 (centres undefined)	n	n	10.4µM	u	n	n
O=C(Nc1nc2n(n1)C(c1ccccc1)C=C(c1ccccc1)N2)c1ccco1 (centres undefined)	n	n	u	8.28µM	n	n
CCN(CC)C(=O)c1ccc2sc([C@H]3C[C@H](O)[C@@H](CO)O3)nc2c1	x	x	x	x	n	x
Nc1nnc(CSCc2cccc(Br)c2)s1	n	n	n	n	n	n
Cc1ccccc1NC(=O)c1ccccc1NC(=O)c1ccccc1F	n	n	u	n[0.00184 µM]	n	n
CC(=O)NCCCC(=O)NN1C(=S)N(Cc2ccccc2)C(=O)C1CC(=O)Nc1cccc(C)c1 (centres undefined)	n	n	n	n	n	n
CC(=O)c1ccc(NC(=O)c2cc3nc4c(c(C(F)(F)F)n3n2)CCCC4)cc1	n	38	u	u	x	60
COc1cc(-n2c(N)c(C(=O)NCc3ccco3)c3nc4ccccc4nc32)cc(OC)c1OC	n	n	13µM	12µM	n	n
COc1ccc(C(=O)c2sc3nc(-c4ccc(OC)cc4)ccc3c2N)cc1	n	22	n	n	n	n
CCCNC(=O)c1csc2c1CCCCC2	n	n	n	n	n	n
COc1ccc(N=Nc2ccc(N)nc2N)cc1	n	70	n	n	u	107
O=C(NCCc1ccc(Cl)cc1)C1CCCN1C(=O)Nc1ccccc1 (centres undefined)	n	n	u	n	n	n
Cc1ccc(O)c(C(=O)c2cc(C(=O)NCCC(C)C)c(=O)n(CCC(C)C)c2)c1	n	n	3.29µM	u	n	n
SMILES	SARS PLP yeast	CHX counter	Pf growth 96h	Pf growth 48h	AMA1-RON2 inh	Shiga toxin inh
O=C(N/N=C/c1ccc(O)cc1)c1cc(-c2ccc3c(c2)OCO3)n[nH]1	n	n	n	n	n	n
CCOC(=O)Nc1c(C)n(C)n(-c2ccccc2)c1=O	n	n	x	n	n	n
O=C(CCNc1n[nH]c(=O)[nH]c1=O)N/N=C\c1cccc(OCc2ccccc2)c1	n	n	u	u	n	n
NC(=O)[C@@H]1CCCN1Cc1nc(Cc2ccccc2Cl)no1	n	n	3.7µM	n	n	n
CCOC(=O)c1nc(Nc2ccc(C(=O)O)cc2)c2ccccc2n1	n	n	n	n	n	n
Clc1ccccc1COc1ccccc1-c1nnco1	n	n	n	n	n	n
O=[N+]([O-])/C=C/c1cn(Cc2ccc(Cl)cc2)c2ccccc12	n	n	u	3.7µM	u	n
CC1CCN(c2cc(N3CCN(C(=O)c4ccc(F)c(F)c4)CC3)c([N+](=O)[O-])cc2F)CC1	n	n	n	n	u	n
COCCNC(=O)c1ccc2c(c1)ncn2-c1ccc(F)c(F)c1	n	17.2	n	n	n	n
COc1ccccc1S(=O)(=O)N(C)C[C@@H]1OCc2cnnn2CCCC(=O)N([C@@H](C)CO)C[C@H]1C	x	x	x	x	n	x
COc1ccc(S(=O)(=O)Nc2ccccc2C(F)(F)F)cc1	n	n	n	n	n	n
COc1ccc(OC)c(Nc2nc(N)nc(CSc3nnc(-c4ccncc4)o3)n2)c1	n	n	x	n	x	n
Cc1cc(C)n2nc(SCC(=O)NC3CCCCC3)nc2n1	n	n	13.1µM	n	n	n
CN(C)c1ccc(N2C(=NC(=O)COc3ccccc3)SC3CS(=O)(=O)CC32)cc1 (centres undefined)	n	25	u	n	n	46
Cc1nnc(NC(=O)c2ccc(S(=O)(=O)N(C)c3ccccc3)cc2)s1	n	x	n	n	n	x
O=C1c2ccccc2C(Nc2ccc(Cl)cn2)N1c1ccccn1 (centres undefined)	n	n	n	12µM	n	n
CCCCCNC(=O)C(c1ccnc2ccccc12)n1c(=O)c(-c2cc3ccccc3[nH]2)nc2ccccc21 (centres undefined)	x	x	x	x	n	x
CSc1ccc(/C=C(\C#N)C(=O)Nc2cccc(C)c2)cc1	n	22	u	n	n	n
CCN(Cc1nc2ccccc2c(=O)[nH]1)C(=O)c1cccc(S(=O)(=O)N2CCc3ccccc32)c1	n	x	u	10µM	n	x
N[C@H](CSSC[C@@H](N)C(=O)O)C(=O)O	x	n	x	x	x	n
COc1cccc(NC(=O)C2CCN(C(=O)[C@@H]3Cc4ccccc4CN3C(=O)OC(C)(C)C)CC2)c1	n	n	u	10.4µM	n	n
Cc1ccc(C(C(=O)NC2CCCCC2)N(C(=O)CCCC(=O)Nc2ccccn2)c2ccc3c(c2)OCCO3)cc1 (centres undefined)	n	11	u	u	n	n
CCCC/C(C)=C/[C@@H](NP(=O)(c1ccccc1)c1ccccc1)c1ccccc1	n	n	14.7µM	u	n	n
CCOc1ccc2c(c1)nc(SCC(=O)c1ccc(Br)s1)n2C	n	n	u	u	n	n
COc1ccc(O)c(CN2CCCC(C(=O)c3ccccc3SC)C2)c1 (centres undefined)	n	n	n	5.2µM	u	n
SMILES	SARS PLP yeast	CHX counter	Pf growth 96h	Pf growth 48h	AMA1-RON2 inh	Shiga toxin inh
O=C(CCc1ccccc1)NNC(=S)NC(=O)c1ccc(Cl)cc1	n	n	x	n	n	n
CCCNc1nc2c(c(=O)n(C)c(=O)n2C)n1CCc1ccccc1	n	n	u	n	n	n
COc1ccc(CCc2nnc(CCC(=O)NCc3cnc4ccccn34)o2)cc1	n	n	10.4µM	n	n	n
Cc1ccc(NC(=S)NCc2ccc3c(c2)OCO3)cc1	u	n	n	n	n	n
CCN(C(=O)COC(=O)CNC(=O)c1ccc(C)cc1)c1c(N)n(Cc2ccccc2)c(=O)[nH]c1=O	n[6.58 µM]	x	n	n	n	x
C#CCN(C(=O)c1ccc(OC2CCN(Cc3ccccn3)CC2)cc1)C1CCCCC1	n	n	n	u	n	n
COc1cccc(NC(=O)CN(C)C(=O)CC2CC3CCC2C3)c1 (centres undefined)	n	x	u	n	n	x
Cc1ccc(-c2cc(C(=O)Nc3sc4c(c3C(=O)NCc3ccco3)CCC4)[nH]n2)c(O)c1	n	n	u	u	n	n
Nc1nonc1-n1nnc(C(=O)N/N=C/c2cccc(F)c2)c1-c1ccccc1	n	n	u	5.2µM	n	n
